Measurements taken from PubChem BioAssay (EPA / NIEHS).
Where “and” joins values, the source holds several entries; their conditions need not be identical. Identical values can stand only once. Results filed as inconclusive are left out. More than one record can exist for a structure, and the calls need not agree. Calls of active or inactive are those of the source. How the source made its calls, unless noted: active means hit-call score of the fitted dose curve at least 0.9, where 1 is the maximum; inactive means score below 0.9.

Key:
[1] = ATG_TAL_CIS: Attagene CIS-FACTORIAL HepG2 Assay for human TAL Basal Promoter (AID 2282966); conditions: HepG2 Attagene cis-factorial TAL promoter reporter; actives raise or lower the signal;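 further: background control endpoint measuring basal TAL promoter reporter mRNA not a specific factor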
How it was run: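 Endogenous transcription-factor activity is sensed in HepG2 cells through transfected cis-promoter reporter constructs. After 24 h dosing, reporter transcripts are quantified by RT-PCR and capillary electrophoresis. Gain or loss of signal is fitted relative to DMSO.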

[2] = ATG_TGFb_CIS: Attagene CIS-FACTORIAL HepG2 Assay for human Transforming Growth Factor (TGF) (AID 2282967); conditions: HepG2 Attagene CIS TGFb reporter, mRNA transcription; actives raise or lower the signal
How it was run: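 Multiplexed cis-reporter HepG2 system, 24 h treatment; mRNA induction read by fluorescence after RT-PCR and CE; DMSO negative control, bidirectional curve fitting.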

[3] = ATG_VDRE_CIS: Attagene CIS-FACTORIAL HepG2 Assay for human Vitamin D Receptor Element (VDRE) (AID 2282968); conditions: HepG2 VDRE cis-reporter transcription, actives raise or lower the signal
How it was run: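 Transient MRTU transfection of HepG2, 24 h compound exposure. Readout: reporter transcripts via RT-PCR and capillary electrophoresis, fluorescence. Bidirectional fit vs DMSO.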

[4] = biological target: Nuclear receptor subfamily 1 group I member 3 (Homo sapiens) (UniProt Q14994); assay: ATG_CAR_TRANS: Attagene TRANS-FACTORIAL HepG2 Assay for human Constitutive Androstane Receptor (CAR) (AID 2282969; active means hit-call score of the fitted dose curve at least 0.9, where 1 is the maximum;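 further: activators raise reporter mRNA above DMSO so AC50 marks induction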); conditions: HepG2 Attagene TRANS-FACTORIAL CAR reporter
Sequence of Nuclear receptor subfamily 1 group I member 3 (Homo sapiens) (Q14994 whole entry, looked up, the tested form may be a part): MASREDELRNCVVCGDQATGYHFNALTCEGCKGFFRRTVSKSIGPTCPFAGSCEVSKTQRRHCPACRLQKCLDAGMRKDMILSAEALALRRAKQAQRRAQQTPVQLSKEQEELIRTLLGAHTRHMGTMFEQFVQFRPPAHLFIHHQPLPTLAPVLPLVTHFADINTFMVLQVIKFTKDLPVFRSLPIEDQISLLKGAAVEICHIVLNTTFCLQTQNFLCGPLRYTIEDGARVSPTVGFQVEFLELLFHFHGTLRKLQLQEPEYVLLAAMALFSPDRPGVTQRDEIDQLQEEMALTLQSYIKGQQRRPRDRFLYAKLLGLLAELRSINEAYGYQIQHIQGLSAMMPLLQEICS
How it was run: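 Transiently transfected HepG2, multiplex TRANS reporters (CAR-Gal4 chimera driving GAL4-UAS reporter). 24 h dosing. Readout: reporter transcript by RT-PCR + capillary electrophoresis, fluorescence intensity; positive direction vs DMSO.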

[5] = biological target: Estrogen receptor (Homo sapiens) (UniProt P03372); assay: ATG_ERa_TRANS: Attagene TRANS-FACTORIAL HepG2 Assay for human Estrogen Receptor alpha (ERa) (AID 2282970; active means hit-call score of the fitted dose curve at least 0.9, where 1 is the maximum); conditions: HepG2 Attagene TRANS ERa GAL4 reporter, mRNA
Sequence of Estrogen receptor (Homo sapiens) (P03372 whole entry, looked up, the tested form may be a part): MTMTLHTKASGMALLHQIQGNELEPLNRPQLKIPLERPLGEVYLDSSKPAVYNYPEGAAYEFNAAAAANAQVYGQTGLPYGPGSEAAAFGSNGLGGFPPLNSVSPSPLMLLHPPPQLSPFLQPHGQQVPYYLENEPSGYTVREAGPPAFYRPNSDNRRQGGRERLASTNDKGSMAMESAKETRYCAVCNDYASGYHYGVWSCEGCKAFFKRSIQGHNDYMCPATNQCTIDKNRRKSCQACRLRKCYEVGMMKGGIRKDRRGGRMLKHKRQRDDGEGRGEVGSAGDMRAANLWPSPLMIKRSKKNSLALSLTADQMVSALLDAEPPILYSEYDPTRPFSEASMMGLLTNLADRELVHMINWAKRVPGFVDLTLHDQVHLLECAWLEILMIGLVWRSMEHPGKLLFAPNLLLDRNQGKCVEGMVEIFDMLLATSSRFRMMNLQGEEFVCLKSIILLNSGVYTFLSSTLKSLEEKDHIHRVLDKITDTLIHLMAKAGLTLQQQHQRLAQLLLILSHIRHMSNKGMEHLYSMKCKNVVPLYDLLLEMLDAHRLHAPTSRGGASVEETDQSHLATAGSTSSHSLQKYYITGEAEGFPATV
How it was run: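 Transfected HepG2 cells carrying GAL4-UAS-driven reporter units were dosed for 24 hours. Total RNA was reverse-transcribed, reporter sequences PCR-amplified, FAM-labelled, HpaI-digested and resolved by capillary electrophoresis. Increases over DMSO control defined activity.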

[6] = biological target: X-box-binding protein 1 (Homo sapiens) (UniProt P17861); assay: ATG_Xbp1_CIS: Attagene CIS-FACTORIAL HepG2 Assay for human X-box Binding Protein 1 (XBP1) (AID 2282972); conditions: HepG2 XBP1 cis-element reporter, Attagene multiplex; actives raise or lower the signal
Sequence of X-box-binding protein 1 (Homo sapiens) (P17861 whole entry, looked up): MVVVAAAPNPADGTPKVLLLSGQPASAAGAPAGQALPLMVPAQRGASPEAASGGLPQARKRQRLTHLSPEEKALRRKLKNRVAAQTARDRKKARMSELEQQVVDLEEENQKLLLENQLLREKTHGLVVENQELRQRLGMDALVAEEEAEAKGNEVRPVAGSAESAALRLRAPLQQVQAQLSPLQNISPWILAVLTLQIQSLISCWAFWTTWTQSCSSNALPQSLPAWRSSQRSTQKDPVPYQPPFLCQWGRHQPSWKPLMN
How it was run: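 Multiplexed cis-reporter readout in transfected HepG2 liver cells. Exposure lasted 24 hours. Activity in either direction was fitted against DMSO as negative control and baseline.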

[7] = ATG_M_19_TRANS: Attagene TRANS-FACTORIAL HepG2 Assay for M19 Transcription Factor (Internal Marker) (AID 2282974; active means hit-call score of the fitted dose curve at least 0.9, where 1 is the maximum); conditions: HepG2 Attagene TRANS-FACTORIAL M19 internal marker reporter
How it was run: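 Reporter mRNA induction was measured in transfected HepG2 cells 24 h after dosing. Endpoint fitted upward relative to DMSO and serves as a background control within the multiplexed TRANS panel.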

[8] = biological target: Glucocorticoid receptor (Homo sapiens) (UniProt P04150); assay: ATG_GR_TRANS: Attagene TRANS-FACTORIAL HepG2 Assay for human Glucocorticoid Receptor (GR) (AID 2282978; active means hit-call score of the fitted dose curve at least 0.9, where 1 is the maximum;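 further: activators score as hits since higher reporter transcript over DMSO is fitted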); conditions: HepG2 Attagene TRANS GR reporter, mRNA transcription
Sequence of Glucocorticoid receptor (Homo sapiens) (P04150 whole entry, looked up, the tested form may be a part): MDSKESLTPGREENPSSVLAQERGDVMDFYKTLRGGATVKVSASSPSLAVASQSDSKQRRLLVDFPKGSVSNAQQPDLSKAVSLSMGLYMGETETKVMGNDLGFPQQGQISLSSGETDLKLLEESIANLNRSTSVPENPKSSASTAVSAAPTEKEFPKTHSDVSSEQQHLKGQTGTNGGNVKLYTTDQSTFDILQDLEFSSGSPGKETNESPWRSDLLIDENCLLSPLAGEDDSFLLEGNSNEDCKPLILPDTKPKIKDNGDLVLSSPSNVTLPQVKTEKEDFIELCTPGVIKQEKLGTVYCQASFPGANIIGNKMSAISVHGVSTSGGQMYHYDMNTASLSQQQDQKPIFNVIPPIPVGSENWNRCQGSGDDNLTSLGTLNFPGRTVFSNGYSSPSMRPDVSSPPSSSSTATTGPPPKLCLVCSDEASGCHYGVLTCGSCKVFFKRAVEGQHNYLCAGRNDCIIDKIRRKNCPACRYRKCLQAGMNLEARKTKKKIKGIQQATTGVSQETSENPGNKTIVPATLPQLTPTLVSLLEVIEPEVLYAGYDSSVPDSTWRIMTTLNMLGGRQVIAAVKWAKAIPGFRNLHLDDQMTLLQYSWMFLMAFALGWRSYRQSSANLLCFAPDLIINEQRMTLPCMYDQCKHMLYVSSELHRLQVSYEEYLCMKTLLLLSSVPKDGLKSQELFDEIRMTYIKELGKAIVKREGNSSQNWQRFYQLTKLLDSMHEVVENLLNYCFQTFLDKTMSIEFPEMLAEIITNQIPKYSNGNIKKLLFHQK
How it was run: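 Reporter transcript levels, detected by fluorescence after RT-PCR and capillary electrophoresis, served as the endpoint. HepG2 cells bearing transfected GAL4-UAS reporters responsive to NR-GAL4 chimeras were incubated with compound 24 h; DMSO defined baseline.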

[9] = ATG_GAL4_TRANS: Attagene TRANS-FACTORIAL HepG2 Assay for GAL4 (Internal Marker) (AID 2282976; active means hit-call score of the fitted dose curve at least 0.9, where 1 is the maximum); conditions: HepG2 Attagene TRANS GAL4 internal marker reporter
How it was run: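 Fluorescence from capillary electrophoresis of labelled RT-PCR products quantifies reporter mRNA induction after 24 h dosing of HepG2 cells carrying transfected GAL4-UAS reporter transcription units. Vehicle DMSO serves as baseline.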

[10] = biological target: Estrogen-related receptor gamma (Homo sapiens) (UniProt P62508); assay: ATG_ERRg_TRANS: Attagene TRANS-FACTORIAL HepG2 Assay for human Estrogen-Related Receptor gamma (ERRg) (AID 2282977; active means hit-call score of the fitted dose curve at least 0.9, where 1 is the maximum;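 further: hits increase reporter signal over DMSO so potencies reflect activators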); conditions: HepG2 Attagene TRANS reporter, ERRg transactivation
Sequence of Estrogen-related receptor gamma (Homo sapiens) (P62508 whole entry, looked up, the tested form may be a part): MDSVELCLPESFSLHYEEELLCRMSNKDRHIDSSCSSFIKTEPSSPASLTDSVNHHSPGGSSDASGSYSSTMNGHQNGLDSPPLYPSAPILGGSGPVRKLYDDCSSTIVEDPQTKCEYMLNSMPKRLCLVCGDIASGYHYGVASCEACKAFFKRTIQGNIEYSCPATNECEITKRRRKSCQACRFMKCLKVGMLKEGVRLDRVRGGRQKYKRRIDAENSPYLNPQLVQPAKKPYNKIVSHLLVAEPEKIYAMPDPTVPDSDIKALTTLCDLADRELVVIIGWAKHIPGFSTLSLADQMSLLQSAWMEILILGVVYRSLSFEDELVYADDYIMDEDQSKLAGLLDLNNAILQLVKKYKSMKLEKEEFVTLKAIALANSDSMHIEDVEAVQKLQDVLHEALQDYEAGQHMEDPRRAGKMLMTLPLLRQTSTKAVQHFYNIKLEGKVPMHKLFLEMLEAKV
How it was run: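 Readout: fluorescent reporter-mRNA fragments resolved by capillary electrophoresis after RT-PCR and HpaI cut. Cells: transiently transfected HepG2 carrying GAL4-UAS reporters driven by exogenous NR-Gal4 chimeras, dosed 24 h. Activity fitted upward relative to DMSO baseline.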

Measured: AC50

COc1ccc(C=O)cc1
not listed: [8] | [9] | [10]
inactive: all other assays above

O=C/C=C/c1ccccc1
active: [3] 45.5 µM | [5] 27.8 µM
not listed: [9] | [10]
inactive: all other assays above

COP(=S)(OC)Oc1ccc(Sc2ccc(OP(=S)(OC)OC)cc2)cc1
inactive: [4] | [5]
active: [1] 57.7 µM | [2] 61700 nM | [3] 9.75 µM | [6] 6.02 µM

O=C(Cc1ccccc1)c1ccccc1
active: [5] 22.7 µM
not listed: [9] | [10]
inactive: all other assays above

CC(Br)C(=O)O (configuration not stated)
not listed: [8] | [10]
inactive: all other assays above

CC(C)(c1ccccc1)c1ccc(O)c(C(C)(C)c2ccccc2)c1
inactive: [1] | [2] | [4] | [7]
active: [3] 0.702 µM | [5] 5.55 µM | [6] 10.1 µM

c1ccc(N=NNc2ccccc2)cc1
inactive: [1] | [2] | [4] | [10]
active: [3] 28.4 µM | [5] 27.1 µM | [6] 108 µM

COP(=S)(OC)Oc1c(Cl)cc(C)cc1Cl
active: [3] 7.7 µM | [5] 3.3 µM
not listed: [9] | [10]
inactive: all other assays above

C[C@@H]1C[C@@H]([C@H](O)CC2CC(=O)NC(=O)C2)C(=O)[C@@H](C)C1
inactive: [1] | [6] | [10]
active: [1] 0.191 µM | [6] 89.5 µM

ClCc1cccnc1
inactive: [1] | [4] | [5] | [7]
active: [2] 63200 nM | [3] 48.3 µM | [6] 58.1 µM

CCN1CCC2(CC1)COc1cc3c(cc12)N(C(=O)c1ccc(-c2ccc(-c4nnc(C)o4)cc2C)cc1)CC3
not listed: [8] | [10]
inactive: all other assays above

ClCc1ccccn1
active: [6] 65.6 µM
inactive: [1] | [2] | [3] | [4] | [5]

O=S(=O)(c1ccc(Cl)cc1)c1ccc(Cl)cc1
active: [3] 27.2 µM
not listed: [7] | [9]
inactive: all other assays above

Oc1cccc2cccnc12
inactive: [1] | [2] | [3] | [6]
active: [3] 67.9 µM

C[C@]12CCC(=O)C[C@@H]1CC[C@@H]1[C@@H]2CC[C@]2(C)[C@@H](O)CC[C@@H]12
active: [2] 123 µM and 99.6 µM | [3] 33 µM and 17.9 µM and 23.4 µM
inactive: [1] | [2] | [3] | [6] | [7] | [8]

O=C(O)C(F)(F)C(F)(F)C(F)(F)C(F)(F)C(F)(F)C(F)(F)C(F)(F)C(F)(F)C(F)(F)C(F)(F)F
inactive: [1] | [4] | [6] | [7] | [10]
active: [1] 95.5 µM | [3] 25.7 µM and 16.8 µM | [6] 26.7 µM

OCc1ccco1
not listed: [7] | [8] | [9]
inactive: all other assays above

COc1cc(OC)nc(NC(=O)NS(=O)(=O)c2ncccc2C(=O)N(C)C)n1
active: [5] 77.8 µM
not listed: [7] | [8] | [10]
inactive: all other assays above

ClC1=C(Cl)[C@]2(Cl)[C@@H]3[C@@H](Cl)[C@@H](Cl)C[C@@H]3[C@@]1(Cl)C2(Cl)Cl
not listed: [7] | [10]
inactive: all other assays above

CCCCCCCCc1ccc(O)cc1
inactive: [1] | [2] | [3] | [4] | [6] | [7] | [8]
active: [3] 18.9 µM

O=C1C2(Cl)C3(Cl)C4(Cl)C(Cl)(Cl)C5(Cl)C3(Cl)C1(Cl)C5(Cl)C24Cl (configuration not stated)
inactive: [1] | [2] | [3] | [6] | [7] | [10] | [8]
active: [1] 20.3 µM | [3] 13.1 µM | [6] 15.9 µM

CC(C)c1cccc(C(C)C)c1O
not listed: [8] | [9] | [10]
inactive: all other assays above

CC(C)(C)CC(C)(C)c1ccc(O)cc1
inactive: [1] | [2] | [3] | [6] | [7] | [8]
active: [3] 3.28 µM and 14.2 µM

CCOP(=S)(OCC)Oc1nc(Cl)c(Cl)cc1Cl
active: [3] 5.83 µM | [5] 26.9 µM | [6] 100 µM
not listed: [9] | [10]
inactive: all other assays above

COC(=O)c1sccc1S(=O)(=O)NC(=O)Nc1nc(C)nc(OC)n1
not listed: [9] | [10]
inactive: all other assays above

O=C(Nc1ccc2[nH]ccc2c1)c1cc2cc(F)ccc2n1Cc1cccc(F)c1
active: [3] 11 µM | [6] 14.1 µM
not listed: [8]
inactive: all other assays above

O=C(O)Cc1ccccc1
not listed: [8] | [9] | [10]
inactive: all other assays above

CCOP(=S)(OCC)SCSP(=S)(OCC)OCC
active: [3] 1.32 µM | [5] 3.88 µM
not listed: [9] | [10]
inactive: all other assays above

CCOP(=S)(OCC)Oc1ccc(S(C)=O)cc1 (configuration not stated)
active: [3] 31.2 µM
not listed: [8] | [9]
inactive: all other assays above

Nc1cccc(Cl)c1
active: [2] 739 nM
not listed: [8] | [9]
inactive: all other assays above

CNC(=O)O/N=C/C(C)(C)S(C)=O (configuration not stated)
not listed: [7] | [10]
inactive: all other assays above

BrCCBr
active: [5] 27.5 µM
not listed: [9]
inactive: all other assays above

CC(C)C1CCC(Cc2ccc(Cl)cc2)C1(O)Cn1cncn1 (configuration not stated)
active: [3] 4.62 µM
not listed: [9]
inactive: all other assays above

CCC(=O)c1ccccc1
inactive: [1] | [2] | [3] | [4] | [5] | [6]

CCN(CC)C(=O)Cl
active: [2] 104 nM | [5] 15.9 µM
not listed: [7] | [8]
inactive: all other assays above

Nc1ccc(N=Nc2ccc(-c3ccc(N=Nc4c(S(=O)(=O)O)cc5cc(S(=O)(=O)O)c(N=Nc6ccccc6)c(O)c5c4N)cc3)cc2)c(N)c1
inactive: [1] | [2] | [3] | [4] | [6]
active: [5] 19.9 µM

CC(=O)C(Cl)C(=O)N(C)C (configuration not stated)
not listed: [9] | [10]
inactive: all other assays above

COP(=O)(OC)OC
not listed: [7] | [8] | [9]
inactive: all other assays above

CC(C)c1ccc(CO)cc1
active: [3] 36.2 µM | [5] 60.1 µM
inactive: [1] | [2] | [6] | [7]

COP(=S)(OC)Oc1ccc(S(=O)(=O)N(C)C)cc1
active: [3] 38.8 µM
not listed: [4] | [8] | [9]
inactive: all other assays above

Nc1ccc(Cl)cc1C(=O)c1ccccc1
active: [3] 16.6 µM | [5] 3.63 µM
inactive: [1] | [2] | [6] | [7] | [8]

O=C(NCO)NCO
inactive: [1] | [2] | [3] | [5] | [6] | [9]

N#CCCO
inactive: [1] | [2] | [3] | [5] | [6]

CC(=O)C=C(C)C
not listed: [4] | [7]
inactive: all other assays above

Oc1c(I)cc(I)cc1I
active: [1] 76.1 µM | [3] 19 µM | [6] 33.6 µM
not listed: [4]
inactive: all other assays above

C[C@H]1O[C@@H](O[C@H]2[C@@H](O)C[C@H](O[C@H]3[C@@H](O)C[C@H](O[C@H]4CC[C@@]5(C)[C@H](CC[C@@H]6[C@@H]5CC[C@]5(C)[C@@H](C7=CC(=O)OC7)CC[C@]65O)C4)O[C@@H]3C)O[C@@H]2C)C[C@H](O)[C@@H]1O
active: [1] 0.0564 µM | [6] 0.497 µM
inactive: [2] | [3] | [5]

CCC[CH2][Sn]([CH2]CCC)([CH2]CCC)[O]C(=O)c1ccccc1
active: [3] 0.137 µM | [5] 0.774 µM
inactive: [1] | [2] | [6]

NC(=S)Nc1ccccc1
active: [5] 64.2 µM
not listed: [4] | [8] | [10]
inactive: all other assays above

Fc1ccc(C2(Cn3cncn3)OC2c2ccccc2Cl)cc1 (configuration not stated)
active: [3] 12.3 µM
not listed: [4] | [9] | [10]
inactive: all other assays above

O=[N+]([O-])c1c(Cl)c(Cl)cc(Cl)c1Cl
not listed: [4] | [8] | [9]
inactive: all other assays above

COc1cccc(C=O)c1
active: [2] 175 nM
not listed: [5] | [8] | [9]
inactive: all other assays above

O=[N+]([O-])c1ccc2c3c(cccc13)CC2
inactive: [1] | [5] | [6] | [7]
active: [2] 82.3 nM | [3] 11.5 µM
